Experimental findings from ChEMBL document CHEMBL2218924, “A broad activity screen in support of a chemogenomic map for kinase signalling research and drug discovery” (Biochem J, 2013) are described below.

Assay [1] has as its target T1, Serine/threonine-protein kinase TBK1 (Homo sapiens) (UniProt Q9UHD2).
T1 sequence (whole entry): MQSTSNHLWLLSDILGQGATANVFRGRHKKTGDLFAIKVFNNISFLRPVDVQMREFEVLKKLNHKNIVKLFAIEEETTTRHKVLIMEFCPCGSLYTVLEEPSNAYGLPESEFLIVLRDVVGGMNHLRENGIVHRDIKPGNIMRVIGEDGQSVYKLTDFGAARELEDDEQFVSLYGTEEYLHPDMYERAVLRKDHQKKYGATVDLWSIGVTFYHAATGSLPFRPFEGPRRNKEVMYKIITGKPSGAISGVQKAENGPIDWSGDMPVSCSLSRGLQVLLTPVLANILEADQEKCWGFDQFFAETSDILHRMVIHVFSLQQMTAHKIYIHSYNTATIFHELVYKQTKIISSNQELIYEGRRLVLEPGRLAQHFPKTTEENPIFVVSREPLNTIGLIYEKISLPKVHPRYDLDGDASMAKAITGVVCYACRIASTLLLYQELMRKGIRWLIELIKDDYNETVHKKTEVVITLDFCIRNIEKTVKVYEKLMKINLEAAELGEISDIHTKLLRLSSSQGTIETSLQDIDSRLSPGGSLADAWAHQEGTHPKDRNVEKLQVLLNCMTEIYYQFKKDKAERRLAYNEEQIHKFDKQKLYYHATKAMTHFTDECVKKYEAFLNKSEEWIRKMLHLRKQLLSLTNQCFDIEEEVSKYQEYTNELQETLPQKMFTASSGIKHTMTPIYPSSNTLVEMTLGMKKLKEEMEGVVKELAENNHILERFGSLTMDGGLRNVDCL
The settings on record: at 10 µM.

Assay [2] has as its target T2, TGF-beta receptor type-1 (Homo sapiens) (UniProt P36897).
T2 sequence (whole entry): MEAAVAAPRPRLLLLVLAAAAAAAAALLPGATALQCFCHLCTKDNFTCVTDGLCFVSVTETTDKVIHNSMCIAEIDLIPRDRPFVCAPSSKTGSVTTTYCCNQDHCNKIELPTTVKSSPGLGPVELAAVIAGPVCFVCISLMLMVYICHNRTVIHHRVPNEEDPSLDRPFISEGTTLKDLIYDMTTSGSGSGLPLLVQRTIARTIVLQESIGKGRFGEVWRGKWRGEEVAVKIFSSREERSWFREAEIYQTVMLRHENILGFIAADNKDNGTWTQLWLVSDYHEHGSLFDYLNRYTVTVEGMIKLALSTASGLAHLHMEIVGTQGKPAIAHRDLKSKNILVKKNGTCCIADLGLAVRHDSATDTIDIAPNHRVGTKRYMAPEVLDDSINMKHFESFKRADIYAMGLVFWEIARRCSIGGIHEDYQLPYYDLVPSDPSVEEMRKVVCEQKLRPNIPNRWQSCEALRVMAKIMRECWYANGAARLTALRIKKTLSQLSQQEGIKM
The settings on record: at 1 µM.

The target in assay [3] is T2, TGF-beta receptor type-1 (Homo sapiens). The settings on record: at 10 µM.
In assay [4] the target is Insulin-like growth factor 1 receptor (Homo sapiens) (UniProt P08069). The settings on record: at 1 µM.
Assay [5] has the same target. The settings on record: at 10 µM.
The target in assay [6] is T3, Inhibitor of nuclear factor kappa-B kinase subunit alpha (Homo sapiens) (UniProt O15111).
T3 sequence (whole entry): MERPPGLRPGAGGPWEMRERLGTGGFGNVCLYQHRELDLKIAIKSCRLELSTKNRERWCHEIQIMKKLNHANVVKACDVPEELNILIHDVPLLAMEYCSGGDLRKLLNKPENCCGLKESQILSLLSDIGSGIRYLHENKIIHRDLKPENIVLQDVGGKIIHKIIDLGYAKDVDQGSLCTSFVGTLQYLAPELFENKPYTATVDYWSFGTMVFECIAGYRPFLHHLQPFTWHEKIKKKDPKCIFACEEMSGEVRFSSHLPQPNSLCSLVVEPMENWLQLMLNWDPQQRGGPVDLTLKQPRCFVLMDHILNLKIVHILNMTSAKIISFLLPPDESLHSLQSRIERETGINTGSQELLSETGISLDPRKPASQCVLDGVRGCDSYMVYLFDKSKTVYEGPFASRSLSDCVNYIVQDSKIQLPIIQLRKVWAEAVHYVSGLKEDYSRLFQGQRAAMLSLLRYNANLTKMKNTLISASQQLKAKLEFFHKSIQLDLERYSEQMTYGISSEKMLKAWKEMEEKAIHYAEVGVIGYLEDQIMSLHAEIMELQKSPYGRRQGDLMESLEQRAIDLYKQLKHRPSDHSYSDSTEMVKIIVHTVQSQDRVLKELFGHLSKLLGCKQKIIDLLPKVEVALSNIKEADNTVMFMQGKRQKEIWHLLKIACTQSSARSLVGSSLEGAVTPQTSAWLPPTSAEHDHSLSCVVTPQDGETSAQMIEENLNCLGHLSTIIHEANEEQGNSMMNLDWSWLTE
The settings on record: at 1 µM.

The target in assay [7] is T3, Inhibitor of nuclear factor kappa-B kinase subunit alpha (Homo sapiens). The settings on record: at 10 µM.
Assay [8] deals with T4, Inhibitor of nuclear factor kappa-B kinase subunit beta (Homo sapiens) (UniProt O14920).
T4 sequence (whole entry): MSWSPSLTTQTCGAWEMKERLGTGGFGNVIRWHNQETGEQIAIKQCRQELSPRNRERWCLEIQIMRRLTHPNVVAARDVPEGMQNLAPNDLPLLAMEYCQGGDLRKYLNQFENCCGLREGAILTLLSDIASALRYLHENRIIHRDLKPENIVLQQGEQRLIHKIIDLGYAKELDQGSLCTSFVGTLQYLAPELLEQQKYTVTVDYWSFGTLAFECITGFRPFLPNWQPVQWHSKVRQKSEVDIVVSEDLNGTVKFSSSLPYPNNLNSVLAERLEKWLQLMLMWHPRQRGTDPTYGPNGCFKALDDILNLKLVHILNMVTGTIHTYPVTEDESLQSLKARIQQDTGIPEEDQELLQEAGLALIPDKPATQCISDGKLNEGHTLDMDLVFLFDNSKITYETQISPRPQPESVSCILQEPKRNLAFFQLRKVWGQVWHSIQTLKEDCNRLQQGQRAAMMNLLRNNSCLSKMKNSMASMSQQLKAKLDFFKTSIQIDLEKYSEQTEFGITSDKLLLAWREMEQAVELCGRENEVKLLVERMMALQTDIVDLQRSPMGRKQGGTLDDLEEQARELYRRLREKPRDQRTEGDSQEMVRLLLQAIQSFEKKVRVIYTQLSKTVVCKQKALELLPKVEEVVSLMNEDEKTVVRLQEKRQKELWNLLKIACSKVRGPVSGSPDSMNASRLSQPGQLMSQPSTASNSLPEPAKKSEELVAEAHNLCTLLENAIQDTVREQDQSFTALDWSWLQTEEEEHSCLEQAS
The settings on record: at 1 µM.

Assay [9] has as its target T4, Inhibitor of nuclear factor kappa-B kinase subunit beta (Homo sapiens). The settings on record: at 10 µM.
Assay [10] addresses Insulin receptor (Homo sapiens) (UniProt P06213). The settings on record: at 1 µM.

Chain of Insulin-like growth factor 1 receptor (Homo sapiens) (P08069 31-736 limits assumed): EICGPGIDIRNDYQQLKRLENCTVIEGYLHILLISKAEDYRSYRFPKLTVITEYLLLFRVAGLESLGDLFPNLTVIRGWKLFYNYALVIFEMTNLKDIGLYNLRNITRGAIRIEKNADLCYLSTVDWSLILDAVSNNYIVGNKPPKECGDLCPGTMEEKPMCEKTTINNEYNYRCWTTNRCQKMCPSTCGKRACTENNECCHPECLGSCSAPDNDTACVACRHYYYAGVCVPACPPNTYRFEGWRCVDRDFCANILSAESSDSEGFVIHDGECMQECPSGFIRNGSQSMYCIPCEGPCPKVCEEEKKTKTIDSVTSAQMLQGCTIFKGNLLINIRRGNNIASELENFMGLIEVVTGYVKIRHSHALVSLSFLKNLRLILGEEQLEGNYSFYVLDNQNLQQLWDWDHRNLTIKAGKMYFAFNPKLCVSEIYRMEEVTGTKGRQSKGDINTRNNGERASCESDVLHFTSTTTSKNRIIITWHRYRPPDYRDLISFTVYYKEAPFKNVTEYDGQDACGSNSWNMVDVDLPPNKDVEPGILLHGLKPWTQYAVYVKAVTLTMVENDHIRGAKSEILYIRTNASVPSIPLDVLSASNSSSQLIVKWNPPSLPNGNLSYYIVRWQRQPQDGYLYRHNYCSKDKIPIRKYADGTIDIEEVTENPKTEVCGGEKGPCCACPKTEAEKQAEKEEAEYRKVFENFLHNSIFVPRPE
Chain of Insulin-like growth factor 1 receptor (Homo sapiens) (P08069 741-1367 limits assumed): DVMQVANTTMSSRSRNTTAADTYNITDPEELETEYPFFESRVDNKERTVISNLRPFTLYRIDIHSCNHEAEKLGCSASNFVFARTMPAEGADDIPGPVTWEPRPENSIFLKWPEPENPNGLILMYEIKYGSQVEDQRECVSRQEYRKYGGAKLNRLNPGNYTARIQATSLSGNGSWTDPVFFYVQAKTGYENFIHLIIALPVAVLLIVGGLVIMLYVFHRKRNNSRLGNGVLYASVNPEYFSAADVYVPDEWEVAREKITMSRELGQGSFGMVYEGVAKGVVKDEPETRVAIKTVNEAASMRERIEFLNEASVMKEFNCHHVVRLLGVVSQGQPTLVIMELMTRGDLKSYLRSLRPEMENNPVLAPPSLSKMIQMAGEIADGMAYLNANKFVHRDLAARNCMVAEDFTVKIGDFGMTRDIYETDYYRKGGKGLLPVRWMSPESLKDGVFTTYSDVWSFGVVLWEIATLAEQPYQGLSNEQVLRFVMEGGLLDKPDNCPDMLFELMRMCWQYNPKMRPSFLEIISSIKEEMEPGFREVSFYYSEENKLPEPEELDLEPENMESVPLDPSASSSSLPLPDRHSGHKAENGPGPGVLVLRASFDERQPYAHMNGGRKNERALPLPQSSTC
Chain of Insulin receptor (Homo sapiens) (P06213 28-758 limits assumed): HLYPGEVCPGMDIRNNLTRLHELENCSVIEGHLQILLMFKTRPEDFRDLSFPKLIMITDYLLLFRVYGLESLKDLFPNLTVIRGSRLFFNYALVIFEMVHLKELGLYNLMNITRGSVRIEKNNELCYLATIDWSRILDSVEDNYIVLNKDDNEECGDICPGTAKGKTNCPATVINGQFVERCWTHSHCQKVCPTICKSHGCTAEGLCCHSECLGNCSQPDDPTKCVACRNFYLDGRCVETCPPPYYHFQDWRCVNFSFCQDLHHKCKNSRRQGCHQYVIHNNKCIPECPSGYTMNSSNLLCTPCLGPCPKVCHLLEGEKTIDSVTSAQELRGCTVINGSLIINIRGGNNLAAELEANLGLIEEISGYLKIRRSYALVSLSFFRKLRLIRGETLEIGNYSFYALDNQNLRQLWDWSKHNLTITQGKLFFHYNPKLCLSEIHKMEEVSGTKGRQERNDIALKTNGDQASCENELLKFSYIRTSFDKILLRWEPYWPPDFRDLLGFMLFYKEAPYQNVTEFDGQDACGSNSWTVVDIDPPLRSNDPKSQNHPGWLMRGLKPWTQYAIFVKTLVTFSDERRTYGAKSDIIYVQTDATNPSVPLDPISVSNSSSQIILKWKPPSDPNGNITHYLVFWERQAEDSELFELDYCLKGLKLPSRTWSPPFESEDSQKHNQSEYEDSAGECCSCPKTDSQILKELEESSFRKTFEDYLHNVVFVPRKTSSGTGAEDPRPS
Chain of Insulin receptor (Homo sapiens) (P06213 763-1382 limits assumed): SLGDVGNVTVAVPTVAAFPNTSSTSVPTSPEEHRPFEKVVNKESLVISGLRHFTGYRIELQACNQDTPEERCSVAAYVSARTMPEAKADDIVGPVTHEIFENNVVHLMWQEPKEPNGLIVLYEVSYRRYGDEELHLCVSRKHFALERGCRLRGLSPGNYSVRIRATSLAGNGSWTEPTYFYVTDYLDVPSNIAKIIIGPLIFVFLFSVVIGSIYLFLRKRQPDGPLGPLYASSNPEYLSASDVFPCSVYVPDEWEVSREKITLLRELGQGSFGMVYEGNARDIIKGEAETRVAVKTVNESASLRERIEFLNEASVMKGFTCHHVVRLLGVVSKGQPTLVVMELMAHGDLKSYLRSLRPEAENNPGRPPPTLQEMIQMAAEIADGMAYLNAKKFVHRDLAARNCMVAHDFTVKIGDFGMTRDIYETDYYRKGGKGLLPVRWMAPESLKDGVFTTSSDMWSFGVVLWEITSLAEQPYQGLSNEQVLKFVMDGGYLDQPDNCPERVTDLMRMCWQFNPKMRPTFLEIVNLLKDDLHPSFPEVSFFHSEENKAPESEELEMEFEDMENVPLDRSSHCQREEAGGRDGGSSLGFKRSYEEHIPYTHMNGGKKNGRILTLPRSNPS

Consider `CCC(=O)Nc1ccc2ncnc(Nc3cccc(Br)c3)c2c1`, for which the residual activity was 68% in [1]; 75% in assay [2]; 94% in assay [3]; 97% in [4]; 102% in assay [5]; 121% in assay [6]. For the same molecule, the residual activity in [7] worked out at 125%; in assay [8] it was 112%; in [9], 97%; in assay [10], 110%.

By residual activity is commonly meant the signal under treatment as a percentage of the control signal.
